Whole data set: some 33,000 sequences, median “e-score” near -0.053, cut for the highest 2% near 0.38. Only a selection was taken, and the highest values are over-represented in it overall.

The assay deals with T1, SIX1 homeodomain (reference allele) (human, UniProt Q15475 108-198).
T1 sequence: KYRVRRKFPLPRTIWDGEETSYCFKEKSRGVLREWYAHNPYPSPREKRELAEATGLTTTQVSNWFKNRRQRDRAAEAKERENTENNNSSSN
The assay is described as follows: universal protein binding microarray; Universal all-10-mer PBM (8x60K, AMADID 030236), 300 nM GST-tagged protein, Alexa Fluor 488 anti-GST; buffer, salt, pH and temperature not stated (as in Berger); high values mean tight binding. The following applies: protein: ivt; tags: N-terminal GST; dsDNA, one strand shown. In a few lines:
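GST-tagged homeodomains were made by in vitro transcription/translation and quantified by anti-GST western blot against a recombinant GST standard curve. They were applied in duplicate at 300 nM final concentration to universal 'all 10-mer' protein binding microarrays (8×60K format). Binding was quantified as 8-mer E-scores with the Universal PBM Analysis Suite.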
Consider CCTATCTC, for which the binding signal amounted to 0.227 ± 0.035 E-score.
With CACACCAG, the binding signal came out at 0.156 ± 0.0892 E-score.
On to AGTATAAT, for which the binding signal was determined as 0.265 ± 0.0967 E-score.
In the case of TACTCACA, the binding signal stood at 0.165 ± 0.0208 E-score.
Turning to CAGGTATA, the binding signal came out at 0.276 ± 0.0442 E-score.
For GGTATTCA the value was 0.3 ± 0.0073 E-score; for AAGATACT, 0.295 ± 0.0825 E-score; for CCCCGTAG, 0.176 ± 0.139 E-score.
For the sequence CACAGATC, the binding signal stood at 0.277 ± 0.0367 E-score.
Turning to GTAATCTA, the binding signal is 0.15 ± 0.0468 E-score.
As for GATCACGA, the figure is 0.273 ± 0.0518 E-score; as for CTTCGATA, 0.342 ± 0.0398 E-score; as for CGAAGATC, 0.202 ± 0.00878 E-score.
For GGGTATAA the value was 0.375 ± 0.0497 E-score.
Turning to ATCTCAAT, the binding signal is 0.183 ± 0.0808 E-score.
On to ACGTATCA, for which the binding signal stood at 0.474 ± 0.0189 E-score.
Consider AAATGATC, for which the binding signal is 0.321 ± 0.107 E-score.
As for ACTATCCT, the binding signal was found to be 0.318 ± 0.0157 E-score.
As to GGTATAAA, the binding signal was determined as 0.286 ± 0.0691 E-score.
As for GCGATCAA, the figure is 0.18 ± 0.0413 E-score; as for AAACGGAT, 0.364 ± 0.0337 E-score; as for ATAGCCAT, 0.218 ± 0.0172 E-score.
As for AATATCTG, the figure is 0.188 ± 0.0693 E-score.
For the sequence AGCTATCG, the binding signal turned out to be 0.284 ± 0.0882 E-score.
As for ACACCAGC, the figure is 0.211 ± 0.0357 E-score; as for CGATCCCA, 0.346 ± 0.0579 E-score.
For the sequence ATATCCTC, the binding signal turned out to be 0.426 ± 0.02 E-score.
In the case of CCCCTATC, the binding signal is 0.405 ± 0.0204 E-score.
For the sequence ACTGATAC, the binding signal came out at 0.465 ± 0.00916 E-score.
Consider ATCAGCTG, for which the binding signal came to 0.154 ± 0.0485 E-score.
Turning to CTCAGATA, the binding signal was found to be 0.31 ± 0.032 E-score.
In the case of GAAGTATA, the binding signal is 0.261 ± 0.108 E-score.
Consider GGGGTGTA, for which the binding signal came out at 0.387 ± 0.00837 E-score.
Take AATACCAA: the binding signal worked out at 0.278 ± 0.0235 E-score.
Regarding GATCAGAC, the binding signal stood at 0.249 ± 0.0505 E-score.
For AGACCCGG the value was 0.214 ± 0.0594 E-score.
As for TACGGATA, the figure is 0.401 ± 0.0137 E-score.
Regarding GCCTATAA, the binding signal came to 0.161 ± 0.0675 E-score.
As to CATCCTGA, the binding signal came to 0.169 ± 0.0388 E-score.
Consider CTATGGTA, for which the binding signal was 0.305 ± 0.0461 E-score.
Regarding ATATTACC, the binding signal was found to be 0.259 ± 0.0572 E-score.
For the sequence AGATCAAG, the binding signal is 0.232 ± 0.0888 E-score.
With ATGTGAGA, the binding signal was 0.165 ± 0.0625 E-score.
For TGATCCCA, the binding signal is 0.3763 ± 0.00132 E-score.
As to TATCGTGA, the binding signal was 0.279 ± 0.00354 E-score.
Turning to ACCACACC, the binding signal came to 0.174 ± 0.038 E-score.
As for ACACCCAA, the binding signal was determined as 0.331 ± 0.0548 E-score.
For ATACTTTC the value was 0.16 ± 0.145 E-score; for ATGATCCC, 0.448 ± 0.0106 E-score.
Take ATCAGCCA: the binding signal came to 0.237 ± 0.00617 E-score.
CCCGATAG: the binding signal stood at 0.205 ± 0.0789 E-score.
In the case of ATATGTCA, the binding signal was 0.166 ± 0.0885 E-score.
CCCATCCG: the binding signal came out at 0.191 ± 0.101 E-score.
For ACTGATCG the value was 0.156 ± 0.0405 E-score.
For CCGTATAG the value was 0.239 ± 0.00962 E-score; for CACCGGCA, 0.188 ± 0.0219 E-score; for CCAGATCG, 0.292 ± 0.0492 E-score.
As to CCTACTCA, the binding signal was 0.161 ± 0.0165 E-score.
As for ATATGTAG, the figure is 0.151 ± 0.0301 E-score; as for ATCACGTC, 0.189 ± 0.0151 E-score.
For the sequence CTCCATCA, the binding signal stood at 0.157 ± 0.0276 E-score.
With GGGATAGA, the binding signal is 0.256 ± 0.0216 E-score.
In the case of ACCCGTAG, the binding signal was 0.156 ± 0.0429 E-score.
On to AACTATAC, for which the binding signal was 0.24 ± 0.0587 E-score.
Regarding AGCAGTAT, the binding signal came to 0.313 ± 0.00754 E-score.
As for AGGGATAC, the figure is 0.4148 ± 0.000559 E-score; as for AGAATATC, 0.283 ± 0.121 E-score; as for CAGTATCA, 0.465 ± 0.0101 E-score.
In the case of GAATGATA, the binding signal came to 0.412 ± 0.066 E-score.
On to AAGGATCC, for which the binding signal was 0.35 ± 0.0205 E-score.
For ATCAAATA, the binding signal is 0.239 ± 0.0859 E-score.
Take GAGGTATA: the binding signal amounted to 0.365 ± 0.0614 E-score.
With GATACCTA, the binding signal came to 0.472 ± 0.0087 E-score.
As for TATCAACA, the figure is 0.399 ± 0.0298 E-score.
Turning to GTGTCAAA, the binding signal is 0.311 ± 0.019 E-score.
As to ATCTAATA, the binding signal was 0.237 ± 0.0442 E-score.
Take GGTAATAC: the binding signal came out at 0.297 ± 0.025 E-score.
CTACTATC: the binding signal was 0.273 ± 0.0271 E-score.
CCGGACAC: the binding signal was found to be 0.192 ± 0.0231 E-score.
For GAGCCGGA, the binding signal amounted to 0.166 ± 0.0429 E-score.
Regarding ATACCGGG, the binding signal is 0.399 ± 0.016 E-score.
Consider ATACGGAG, for which the binding signal turned out to be 0.193 ± 0.0505 E-score.
For GTGTAGTA the value was 0.185 ± 0.0109 E-score.
Turning to ACACCAAA, the binding signal turned out to be 0.263 ± 0.0137 E-score.
As for ACACCCCG, the figure is 0.353 ± 0.0394 E-score.
Regarding CTGATCTA, the binding signal turned out to be 0.2567 ± 0.000955 E-score.
In the case of ACGACACG, the binding signal came to 0.156 ± 0.0251 E-score.
